A selection: hits, their analogues and other compounds. The true share with any hit is near 1.1%.
Menin MLL FP TR: displaces Texas Red mutant MLL peptide from human menin; Menin + Texas Red MLL mutant peptide, fluorescence polarization; Potency, µM (titrated, usually from 61.6 µM), for inactives: at the highest dose FP activity change, negative = inhibition, most hits filed as inhibitors; 0.23% of 270,000 active; AID 1768; active means well fitted inhibition curve with a large enough effect in the polarisation, with a control signal flat, not every such curve was filed as active; inconclusive means small, poorly fitted or top-dose-only effect, or effect the other way, or a change in a side signal; inactive means no such curve, though single readings can be large or run the other way; the % refers to the polarisation; further: potency means the concentration at half of the fitted maximal effect; % of control where 0% means no effect
Target sequence (O00255 whole entry, looked up): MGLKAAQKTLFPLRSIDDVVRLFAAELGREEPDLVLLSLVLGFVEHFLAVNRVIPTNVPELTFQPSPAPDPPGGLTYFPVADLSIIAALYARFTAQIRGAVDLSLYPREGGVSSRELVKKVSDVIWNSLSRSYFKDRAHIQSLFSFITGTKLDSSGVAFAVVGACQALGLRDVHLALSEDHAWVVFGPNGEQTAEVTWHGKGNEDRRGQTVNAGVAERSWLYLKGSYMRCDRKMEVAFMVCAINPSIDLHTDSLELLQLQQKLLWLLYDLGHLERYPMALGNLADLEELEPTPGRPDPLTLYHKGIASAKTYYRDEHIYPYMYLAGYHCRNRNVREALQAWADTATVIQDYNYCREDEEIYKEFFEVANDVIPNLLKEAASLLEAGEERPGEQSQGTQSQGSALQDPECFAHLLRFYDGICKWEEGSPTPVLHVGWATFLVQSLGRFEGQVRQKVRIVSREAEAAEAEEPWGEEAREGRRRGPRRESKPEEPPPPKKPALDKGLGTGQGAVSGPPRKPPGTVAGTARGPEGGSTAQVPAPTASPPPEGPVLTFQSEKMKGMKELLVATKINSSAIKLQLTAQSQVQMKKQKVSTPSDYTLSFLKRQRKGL
CXXC DNA block: MLL CXXC-DNA interaction inhibition. Q03164. MLL-CXXC / FITC-HOXA9 DNA fluorescence polarization. Potency, µM (highest dose often 115 µM), without a hit: at the highest dose activity change, negative = inhibition, hits mostly inhibitors. 0.037% of 290,000 active; active means well fitted inhibition curve with a large enough effect in the polarisation, with a control signal flat, not every such curve was filed as active; inconclusive means small, poorly fitted or top-dose-only effect, or effect the other way, or a change in a side signal; inactive means no such curve, though single readings can be large or run the other way; the % refers to the polarisation; further: potency means the concentration at half of the fitted maximal effect
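Purified MLL-CXXC (added from a 7 uM solution) was preincubated 5 min at ambient with pinned compounds in 50 mM Tris-HCl pH 7.5, 50 mM NaCl, 1 mM DTT, 0.05% BSA. Fluorescein-labeled HOX-A9 DNA (50 nM solution) followed, 30 min, then polarization read.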
Menin-MLL FL inh: menin-MLL binding inhibition, fluorescein peptide. Fluorescence polarization, fluorescein-MLL peptide displacement from menin. FP activity change, % at 61.4 µM. 290,000 tested, under 10 active. AID 1766; active means well fitted curve in the direction sought with a large enough effect in the polarisation, not every such curve was filed as active; inconclusive means small, poorly fitted or top-dose-only effect, or effect the other way, or a change in a side signal; inactive means no such curve, though single readings can be large or run the other way; the % refers to the polarisation; further: % of control where 0% means no effect
KCNH2 3.1 inh: blocks the human KCNH2 3.1 channel isoform; U2OS KCNH2 3.1, thallium flux FluxOr; stronger effect = lower value; activity change, % (tested at about 1.8 µM); 0.95% of 340,000 active;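 active means maximum activity change below -70%; inconclusive means maximum activity change from -70% to -50%; inactive means maximum activity change above -50%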;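 further: thallium influx rate constant from kinetic fluorescence after stimulation buffer; on the % scale 0 is the no-effect control and ±100 the full control effect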
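We transduce U2OS cells with the mutant 3.1 virus, culture them overnight, load FluxOr with Red40 quencher for 45 min, then add stimulation buffer and read kinetically for 2 min to derive a normalized rate constant.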
hERG WT inh: KCNH2 (human, wildtype) channel inhibition; AID 720551; activity change, % at 1.84 µM; 0.37% of 340,000 active; U2OS, BacMam KCNH2, thallium flux FluxOr; stronger effect = lower value;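 active means maximum activity change below -70%; inconclusive means maximum activity change between -70% and -50%; inactive means maximum activity change above -50%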; further: on the % scale 0 is the no-effect control and ±100 the full control effect
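U2OS cells were transduced with wild-type KCNH2 virus (2.03 x 10^8 / mL) for 4 h at room temperature, then cultured overnight at 37 C. Thallium flux was read with FluxOr dye. Rate constants were normalized to DMSO controls.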
Starred values were filed as active, the others as inactive; ! = not active in a repeat; [ ] = another dose, or the depositor's remark.

Screening Cc1ccc(S(=O)(=O)N2CCN(C(=O)C3CC(=O)N(c4ccc5c(c4)OCCO5)C3)CC2)cc1 (stereo not drawn) returned KCNH2 3.1 inh -12.4 and hERG WT inh -8.8.
CCOC(=O)C1=C(C)NC(C)=C(C(=O)OCC)C1C(=O)OCC(=O)NCc1ccccc1 was read as KCNH2 3.1 inh 6.0 and hERG WT inh -0.3.
Screening COc1cccc2c1C(=O)c1c(O)c3c(c(O)c1C2=O)CC(O)(C(=O)CO)CC3OC1CC(N(C)C)C(O)C(C)O1 (stereo not drawn) returned KCNH2 3.1 inh -13.4 and hERG WT inh 20.9.
For O=C(COC(=O)c1ccccc1)NCC1COc2ccccc2O1 (stereo not drawn) the results were KCNH2 3.1 inh 3.6 and hERG WT inh -245.5*.
For O=C(O)CCCCCNC(=O)c1cccc(Br)c1 the results were Menin MLL FP TR -3.1%, CXXC DNA block -2.0%, Menin-MLL FL inh -5.5, KCNH2 3.1 inh -3.2 and hERG WT inh 3.1.
Screening O=C(CSc1ccc(Cl)cc1)N1CCN(c2ncc(C(F)(F)F)cc2Cl)CC1 returned Menin MLL FP TR -4.1%, CXXC DNA block inconclusive, Menin-MLL FL inh -0.3, KCNH2 3.1 inh -124.3* and hERG WT inh 27.6.
Screening Cc1[nH]c2ccc(C(=O)O)cc2c1C returned Menin MLL FP TR -6.0%, CXXC DNA block -1.7%, Menin-MLL FL inh -0.3, KCNH2 3.1 inh 0.3 and hERG WT inh -2.1.
Screening Cc1coc2c(C)c3oc(=O)c(CCC(=O)N4CCC(C(=O)NCCCC(=O)O)(c5ccccc5)CC4)c(C)c3cc12 returned CXXC DNA block 4.5%, KCNH2 3.1 inh -197.0* and hERG WT inh -20.6.
`Cc1ccc([C@@H]2CC(=O)[C@@H]3CN(S(=O)(=O)c4ccc(C)cc4)[C@H](c4ccc(Cl)cc4)C[C@@H]3N2S(=O)(=O)c2ccc(C)cc2)cc1` gave KCNH2 3.1 inh 2.4 and hERG WT inh 1.3.
`COc1ccccc1NC(=O)CSc1nncs1` gave KCNH2 3.1 inh 18.3 and hERG WT inh -4.3.
COc1ccc(-n2c(COc3ccc(Cl)cc3)nnc2SCc2ccc(C#N)cc2)cc1 was read as Menin MLL FP TR 13.4%, CXXC DNA block -1.3%, Menin-MLL FL inh 4.1, KCNH2 3.1 inh -78.5* and hERG WT inh 4.1.
`C[C@@]12C(=O)N(CC3CCCO3)CC(=O)N1[C@H]1c3cc(Cl)ccc3OC[C@@H]1[C@@H]2c1ccccc1` (stereo partly drawn) gave KCNH2 3.1 inh -92.8* and hERG WT inh 2.7.
Screening Cc1c(C(=O)Nc2cccc([N+](=O)[O-])c2)cnn1-c1ccccc1 returned Menin MLL FP TR inconclusive, CXXC DNA block -7.2%, Menin-MLL FL inh 5.1, KCNH2 3.1 inh 4.5 and hERG WT inh 4.8.
`CN(CC(=O)Nc1ccccc1Cl)C(=O)CN1C(=O)C2CCCCC2C1=O` (stereo not drawn) gave KCNH2 3.1 inh 8.3 and hERG WT inh -16.0.
CC(C)N(Cc1nnc(-c2ccc(Cl)cc2)o1)C(=O)c1cc2ccccc2o1 was read as KCNH2 3.1 inh -90.8* and hERG WT inh -1.1.
Cc1nc(N2CCN(c3ccccn3)CC2)c2c(C)c(C(=O)Nc3ccccc3F)sc2n1 was read as Menin MLL FP TR 9.0%, CXXC DNA block 5.9%, Menin-MLL FL inh -2.2, KCNH2 3.1 inh -45.1 and hERG WT inh 5.3.
`COc1ccc(N2CCN(CCNC(=O)Nc3cccc(C)c3C)CC2)cc1` gave Menin MLL FP TR -7.4%, CXXC DNA block -16.5%, Menin-MLL FL inh -4.3, KCNH2 3.1 inh -4.7 and hERG WT inh 9.9.
CCOc1ccccc1N(CC(=O)Nc1cccnc1)S(C)(=O)=O was read as Menin MLL FP TR -0.6%, CXXC DNA block 1.5%, Menin-MLL FL inh 0.6, KCNH2 3.1 inh -85.9* and hERG WT inh -2.4.
For CC(/C=N/NC(=O)C(O)c1ccccc1)=C\c1ccccc1 (stereo not drawn) the results were Menin MLL FP TR -12.0%, CXXC DNA block -6.7%, Menin-MLL FL inh 1.6, KCNH2 3.1 inh -168.7* and hERG WT inh -12.5.
`CC(Nc1ccc(Cl)cc1)c1cc(Cl)ccc1O` (stereo not drawn) gave Menin MLL FP TR inconclusive, CXXC DNA block -2.8%, Menin-MLL FL inh 3.8, KCNH2 3.1 inh 2.2 and hERG WT inh -0.4.
`COc1ccc(-c2cc(=O)c3ccc(O)cc3o2)cc1` gave Menin MLL FP TR 22.4µM*!, Menin-MLL FL inh 2.8, KCNH2 3.1 inh -26.0 and hERG WT inh 0.1.
Screening COc1ccc(NC(=O)C(=O)NCCN2CCN(C(=O)c3ccc(C)cc3)CC2)cc1 returned Menin MLL FP TR -0.3%, CXXC DNA block -3.5%, Menin-MLL FL inh -2.9, KCNH2 3.1 inh -7.6 and hERG WT inh 50.5.
For CSc1ccccc1NC(=O)CSc1nnnn1-c1ccccc1SC the results were Menin MLL FP TR -9.5%, CXXC DNA block 2.3%, Menin-MLL FL inh 3.4, KCNH2 3.1 inh -7.8 and hERG WT inh -2.9.
Screening COc1ccc(CN2CCc3c([nH]c4ccccc34)C2)c(OC)c1C returned Menin MLL FP TR -4.8%, CXXC DNA block inconclusive, Menin-MLL FL inh 2.6, KCNH2 3.1 inh -79.4* and hERG WT inh 15.0.
`Cc1ccccc1NS(=O)(=O)c1ccc(OCC(=O)NCC2CCCO2)cc1` (stereo not drawn) gave CXXC DNA block -4.8%, KCNH2 3.1 inh -184.4* and hERG WT inh -172.0*.
For O=C(NCCN1CCN(Cc2ccc([N+](=O)[O-])cc2)CC1)C(=O)Nc1ccccc1 the results were Menin MLL FP TR -6.1%, CXXC DNA block 6.3%, Menin-MLL FL inh 0.3, KCNH2 3.1 inh -81.8* and hERG WT inh inconclusive.
For CN1CCN(c2ccc(NC(=O)c3ccc(-c4ccc(Br)cc4)o3)cc2)CC1 the results were Menin MLL FP TR inconclusive, CXXC DNA block -0.8%, Menin-MLL FL inh -3.4, KCNH2 3.1 inh -70.8* and hERG WT inh 32.6.
`COc1cc(/C=N/NC(=O)C2CCN(CC(O)COCc3ccccc3)CC2)ccc1O` (stereo not drawn) gave Menin MLL FP TR -13.6%, CXXC DNA block 1.5%, Menin-MLL FL inh 1.6, KCNH2 3.1 inh -99.1* and hERG WT inh -128.2*.
Screening COC(=O)[C@@H](NC(=O)O[C@H]1C(=O)c2cc(OC)ccc2O[C@@H]1c1ccc(OC)c(Br)c1)C(C)C returned Menin MLL FP TR -7.4% and Menin-MLL FL inh 2.6.
For COc1ccc(C(=O)NCC(=O)N/N=C/c2cccc(OC(=O)c3ccco3)c2)cc1OC the results were Menin MLL FP TR -4.0%, CXXC DNA block 136.6%, Menin-MLL FL inh 1.1, KCNH2 3.1 inh -3.1 and hERG WT inh -74.6*.
